{"source": "ChEMBL document CHEMBL4513216", "about": "“Probing the Open Global Health Chemical Diversity Library for Multistage-Active Starting Points for Next-Generation Antimalarials” (ACS Infect Dis, 2020)", "note": "The whole screen tested about 68,000 compounds, of which about 2,700 (4%) showed an effect of 50% or more. The sample as a whole holds a higher share of strong results than the screen did."}
{"tested_on": "Plasmodium berghei", "assay": "Screen against P. berghei liver stage (PbLuc), transformed with Luciferase, at 2uM", "type": "functional, HepG2", "details": "tested at 2 uM", "units": {"INHIBITION": "%"}}
{"smiles": "CC(=O)N1CCC(C(=O)NCc2ncc(-c3ccccc3)o2)CC1", "INHIBITION": 45.67}
{"smiles": "O=C1NC2(CCN(CC3CC3)CC2)CC1c1ccccc1", "note": "(stereo not given)", "INHIBITION": 11.18}
{"smiles": "COc1ccccc1Oc1ncccc1CNC(=O)[C@@H](N)[C@@H](C)O", "INHIBITION": -4.93}
{"smiles": "COc1ccccc1OC1(C(=O)O)CCN(c2nccnc2C)CC1", "INHIBITION": 1.34}
{"smiles": "O=C(NC1CC1)N1CCC2(CC1)C(=O)NCCN2Cc1ccccc1", "INHIBITION": -11.54}
{"smiles": "CN(Cc1cccnc1)CC1CNCc2nccn2C1", "note": "(stereo not given)", "INHIBITION": 37.65}
{"smiles": "CSCCC(NC(N)=O)C(=O)Nc1ccc(-n2cccn2)nc1", "note": "(stereo not given)", "INHIBITION": -0.41}
{"smiles": "COc1ccnc(C(=O)N2CCCC(c3noc(C)n3)C2)c1", "note": "(stereo not given)", "INHIBITION": 11.71}
{"smiles": "O=C(Nc1cnn(CCN2CCOCC2)c1)c1ccccc1O", "INHIBITION": -12.48}
{"smiles": "Cc1cc(C(=O)NCC2COCc3c(C)nnn3C2)no1", "note": "(stereo not given)", "INHIBITION": 14.39}
{"smiles": "Cc1cc(NC(=O)NCC(C(C)C)N2CCOCC2)n(C)n1", "note": "(stereo not given)", "INHIBITION": 11.63}
{"smiles": "COc1ccc2c(c1)OCC(CNC(=O)c1cc[nH]c1C)C2", "note": "(stereo not given)", "INHIBITION": 23.79}
{"smiles": "CC(C(=O)N1CCN(Cc2ccc3c(c2)OCO3)CC1)n1ccnc1", "note": "(stereo not given)", "INHIBITION": 17.98}
{"smiles": "COCc1cccc(NCc2cccnc2)c1", "INHIBITION": -12.52}
{"smiles": "COc1ccccc1C1(CNc2ncc(S(N)(=O)=O)s2)CC1", "INHIBITION": 7.67}
{"smiles": "Cc1ccc2nc(C)cc(C(=O)NC(C)c3nnn[nH]3)c2c1", "note": "(stereo not given)", "INHIBITION": -67.78}
{"smiles": "Cc1c(NC(=O)CN2CCN(C3CCCC3)C(=O)C2)cnn1C", "INHIBITION": 17.24}
{"smiles": "O=C(CC1CCCCC1)N1CCC(c2ncc3c(n2)CCNC3)CC1", "INHIBITION": 6.4}
{"smiles": "CC(C)c1nc2c(n1C)CCN(CC(=O)Nc1ccc(Cl)cn1)C2", "INHIBITION": 51.92}
{"smiles": "Cc1cccc(-c2noc(CNC(C)Cn3cc(C)cn3)n2)c1", "note": "(stereo not given)", "INHIBITION": -26.75}
{"smiles": "CC(=O)N1CCN(c2ccc3ccc(C(=O)NC4CCCC4)cn23)CC1", "INHIBITION": -7.41}
{"smiles": "O=S(=O)(NCC1CCN(c2cnccn2)CC1)c1ccc(F)c(Cl)c1", "INHIBITION": 20.8}
{"smiles": "Cc1nn(-c2ccccc2)c(C)c1CNC(=O)NC1CC1", "INHIBITION": 28.73}
{"smiles": "CC(C)c1cnc(CN(C)C2CCN(CCc3cnn(C)c3)C2)o1", "note": "(stereo not given)", "INHIBITION": 5.59}
{"smiles": "COCCNc1nc(C2CCCC2)nc2c1CCNCC2", "INHIBITION": 34.98}
{"smiles": "CSc1ccc(NC(=O)COCc2ccccc2)nc1", "INHIBITION": 12.43}
{"smiles": "CN(CC(=O)NCC(F)(F)F)C(=O)c1ccc(C(=O)OC(C)(C)C)cc1", "INHIBITION": -16.4}
{"smiles": "CCc1ccc(C(=O)N2CCCC(CNS(C)(=O)=O)C2)o1", "note": "(stereo not given)", "INHIBITION": -23.94}
{"smiles": "O=C1NC2(CCN(Cc3ccccc3Cl)CC2)CC1c1ccccc1", "note": "(stereo not given)", "INHIBITION": 5.92}
{"smiles": "COc1ccc(NC(=O)C(c2ccc(OC)cc2)N2CCOCC2)cc1", "note": "(stereo not given)", "INHIBITION": 27.22}
{"smiles": "Cc1csc(C(C)(C)NCCOc2ccc(CC#N)cc2)n1", "INHIBITION": 30.06}
{"smiles": "O=S(=O)(c1ccccc1F)N1CCC(Oc2cccnn2)CC1", "INHIBITION": 51.31}
{"smiles": "Cc1cc2c(cc1Cl)C=CC1(CCN(C(=O)N3CCOCC3)CC1)O2", "INHIBITION": 57.47}
{"smiles": "CC(C)c1nc(C2CCCN2c2cnc3cc(F)c(F)cc3n2)no1", "note": "(stereo not given)", "INHIBITION": 55.43}
{"smiles": "Cc1cc(C)cc(C(=O)Nc2cccc(CN3CCCC3C(N)=O)c2)c1", "note": "(stereo not given)", "INHIBITION": 57.01}
{"smiles": "CCOc1ccc(Cl)c(C(=O)NCCC(=O)Nc2ccncc2)n1", "INHIBITION": 39.54}
{"smiles": "Cn1nc(CN2CCOCC2)c2c1CN(Cc1ccsc1)C2", "INHIBITION": 57.85}
{"smiles": "C[C@@H]1C[C@@H]2CCN(Cc3ccccn3)C[C@H]2O1", "INHIBITION": 2.98}
{"smiles": "CC(C)(C)c1n[nH]cc1CNC1CCC(O)CC1", "note": "(stereo not given)", "INHIBITION": -57.67}
{"smiles": "O=C(C1CC1)N1CC2(CCNCC2)C1", "INHIBITION": 60.6}
{"smiles": "CN1CCCCC1c1ncc2c(n1)CCN(Cc1ccc(F)cc1)C2", "note": "(stereo not given)", "INHIBITION": 19.06}
{"smiles": "CC(c1cccnc1)N(C)Cc1ccccn1", "note": "(stereo not given)", "INHIBITION": -18.23}
{"smiles": "NCc1ccc(Oc2ccc(F)c(F)c2)cc1C(F)(F)F", "INHIBITION": 30.1}
{"smiles": "Cc1cc(C)n(CC2CCCN2C(=O)c2cccc3c2OCCO3)n1", "note": "(stereo not given)", "INHIBITION": 50.75}
{"smiles": "CC(NCc1c(C(C)C)nn(C)c1N(C)C)C(=O)NC1CCCC1", "note": "(stereo not given)", "INHIBITION": 10.04}
{"smiles": "C[C@@H]1CN(Cc2ccco2)CCN1C(=O)Cc1ccccc1F", "INHIBITION": 50.68}
{"smiles": "Cc1occc1C(=O)N1CCC2(CCN(Cc3nccs3)C2)CC1", "INHIBITION": -6.15}
{"smiles": "CC(C)NS(=O)(=O)c1cc(C(=O)O)cc(-c2ccccc2C#N)c1", "INHIBITION": -10.44}
{"smiles": "CN(C)CCOCC1CN(Cc2cccs2)Cc2ccnn2C1", "note": "(stereo not given)", "INHIBITION": -85.93}
{"smiles": "CN(C)c1ccc(NC(=O)NCc2cccnc2N(C)C)cn1", "INHIBITION": 1.63}
{"smiles": "O=C(Cc1ccc2c(c1)OCC2)Nc1nc[nH]n1", "INHIBITION": 8.14}
{"smiles": "CCc1c(C)nc2ccccc2c1N1CCC(NC(C)=O)CC1", "INHIBITION": 50.59}
{"smiles": "O=C([C@H]1CCCO1)N1CCc2ncnc(NC3CC3)c2CC1", "INHIBITION": -15.36}
{"smiles": "Cc1nc(NCCC23CCCN2CCC3)cc(C2CCCNC2)n1", "note": "(stereo not given)", "INHIBITION": 55.66}
{"smiles": "CCC(=O)N1CCC2(CC1)CC(CC(=O)N(C)C)c1ccc(F)cc12", "note": "(stereo not given)", "INHIBITION": -0.45}
